Experimental data published in PubChem BioAssay AID1159580 (chemical genetic matrix, 2015).
Several values for one entry are separate records, joined by “and”; a condition that tells them apart may be missing. Equal entries are not always repeated. The campaign covered roughly 5,500 compounds. About 2,000 (36%) were called active. Another 18% or so got no clear call; they are omitted. Cut-off read from the data, not from the text of the source: active = normalized growth mostly below about 0.91 (no sharp cut-off); inconclusive = no clear call, values can overlap the other calls; inactive = mostly above about 0.92. Some of the results follow.

Assay: chemical genetic growth profiling, strain panel (AID 1159580);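 note: tested at 20 µM; growth read once vehicle control cultures reached saturation at 30 °C; 1 = growth at the plate median or of vehicle wells; lower values mean less growth of the strain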
Settings: S. cerevisiae deletion strains, growth OD

Measured: normalized growth

N#CC(O[C@@H]1O[C@H](CO[C@@H]2O[C@H](CO)[C@@H](O)[C@H](O)[C@H]2O)[C@@H](O)[C@H](O)[C@H]1O)c1ccccc1 (some centres not stated)
inactive: locus YAL013W, strain DEP1, active compounds read low 1 | locus YAL021C, strain ccr4, active compounds read low 0.965 | locus YAL026C, strain drs2, active compounds read low 0.99 | locus YAL030W, strain snc1, active compounds read low 0.986 | locus YBL061C, strain skt5, active compounds read low 0.97 | locus YBR009C, strain hhf1, active compounds read low 0.987 | locus YBR021W, strain FUR4, active compounds read low 0.986 | locus YBR023C, strain chs3, active compounds read low 0.979 | locus YBR171W, strain sec66, active compounds read low 0.975 | locus YBR229C, strain ROT2, active compounds read low 0.993 | locus YBR231C, strain swc5, active compounds read low 0.981 | locus YBR279W, strain paf1, active compounds read low 0.981 | locus YCL011C, strain gbp2, active compounds read low 0.986 | locus YCL016C, strain dcc1, active compounds read low 0.983 | locus YCL029C, strain bik1, active compounds read low 1 | locus YCL061C, strain MRC1, active compounds read low 0.99 | locus YCL069W, strain vba3, active compounds read low 0.988 | locus YCR088W, strain abp1, active compounds read low 0.975 | locus YDL005C, strain med2, active compounds read low 0.967 | locus YDL035C, strain GPR1, active compounds read low 1.01 | locus YDL040C, strain nat1, active compounds read low 0.976 | locus YDL074C, strain BRE1, active compounds read low 1.01 | locus YDL101C, strain DUN1, active compounds read low 1 | locus YDL185W, strain tfp1, active compounds read low 0.975 | locus YDL192W, strain arf1, active compounds read low 0.998 | locus YDR001C, strain nth1, active compounds read low 0.988 | locus YDR069C, strain doa4, active compounds read low 0.975 | locus YDR101C, strain arx1, active compounds read low 0.995 | locus YDR137W, strain rgp1, active compounds read low 1.01 | locus YDR150W, strain NUM1, active compounds read low 1.01 | locus YDR159W, strain sac3, active compounds read low 0.961 | locus YDR162C, strain NBP2, active compounds read low 1.04 | locus YDR195W, strain ref2 0.945 | locus YDR297W, strain sur2, active compounds read low 0.992 | locus YDR318W, strain mcm21, active compounds read low 1 | locus YDR334W, strain swr1, active compounds read low 0.984 | locus YDR335W, strain msn5, active compounds read low 0.988 | locus YDR388W, active compounds read low 0.991 | locus YDR392W, strain spt3, active compounds read low 0.974 | locus YDR502C, strain sam2, active compounds read low 1.02 | locus YEL003W, strain gim4, active compounds read low 0.99 | locus YEL037C, strain rad23, active compounds read low 0.982 | locus YEL061C, strain CIN8 (second series), active compounds read low 0.991 | locus YEL061C, strain CIN8, active compounds read low 1 | locus YER015W, strain faa2, active compounds read low 0.987 | locus YER016W, strain bim1, active compounds read low 0.977 | locus YER110C, active compounds read low 0.996 | locus YER111C, strain swi4, active compounds read low 0.982 | locus YER155C, strain BEM2 (second series), active compounds read low 0.966 | locus YER155C, strain BEM2, active compounds read low 0.992 | locus YER167W, strain BCK2, active compounds read low 1 | locus YFR010W, strain ubp6, active compounds read low 0.977 | locus YGL078C, strain dbp3, active compounds read low 0.989 | locus YGL086W, strain mad1, active compounds read low 0.995 | locus YGL167C, strain pmr1, active compounds read low 0.98 | locus YGL173C, strain kem1, active compounds read low 0.963 | locus YGL227W, strain vid30, active compounds read low 0.97 | locus YGL240W, strain doc1, active compounds read low 0.971 | locus YGL248W, strain PDE1, active compounds read low 1.05 | locus YGL253W, strain hxk2, active compounds read low 0.985 | locus YGR135W, strain pre9, active compounds read low 0.985 | locus YGR252W, strain gcn5, active compounds read low 0.987 | locus YHR013C, strain ard1, active compounds read low 0.964 | locus YHR027C, strain rpn1, active compounds read low 0.98 | locus YHR030C, strain SLT2, active compounds read low 1 and 0.975 | locus YHR079C, strain IRE1 (second series), active compounds read low 0.99 | locus YHR079C, strain IRE1, active compounds read low 0.971 | locus YHR094C, strain hxt1, active compounds read low 0.978 | locus YHR129C, strain ARP1, active compounds read low 1 | locus YHR142W, strain chs7, active compounds read low 0.983 | locus YHR200W, strain rpn10, active compounds read low 1 | locus YIL066C, strain RNR3, active compounds read low 1.03 | locus YIL073C, strain SPO22, active compounds read low 1.02 | locus YIL125W, strain kgd1, active compounds read low 0.996 | locus YIR030C, strain dcg1, active compounds read low 0.992 | locus YJL092W, strain hpr5, active compounds read low 0.987 | locus YJL095W, strain BCK1 (second series), active compounds read low 0.971 | locus YJL095W, strain BCK1, active compounds read low 1.06 and 1.01 | locus YJL115W, strain asf1, active compounds read low 0.977 | locus YJL129C, strain trk1, active compounds read low 0.967 | locus YJL134W, strain LCB3, active compounds read low 0.993 | locus YJL154C, strain vps35, active compounds read low 0.979 | locus YJL164C, strain tpk1, active compounds read low 0.98 | locus YJL166W, strain qcr8, active compounds read low 0.982 | locus YJL168C, strain set2, active compounds read low 0.993 | locus YJL187C, strain SWE1 (second series), active compounds read low 1.02 | locus YJL187C, strain SWE1, active compounds read low 0.994
